{"source": "PubChem BioAssay AID1578", "about": "(Sanford-Burnham Center for Chemical Genomics, 2009)", "note": "Out of some 290,000 compounds screened, about 3,000 (1%) were called active. For the sample, actives were picked, then their nearest neighbours and some compounds at random. Values without a mark were called inactive. No stated cut-off is given here; in the data, active means inhibition mostly above about 36% (no sharp cut-off); inactive means mostly below about 34%."}
{"assay": "NOD1 signaling inhibitors, primary screen, cell-based, luminescence, uHTS (AID 1578);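 further: HEK-293T reporter cells stimulated with the NOD1 agonist gamma-tri-DAP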", "conditions": "NOD1-driven NF-kB luciferase reporter cells, at 4 µM, stronger effect = higher value"}
{"smiles": "COc1ccc(C#Cc2ccc3c(=O)c4ccccc4n(C)c3c2)cc1", "inhibition": "25.7%"}
{"smiles": "CCOC(=O)c1c(C)oc2c1c(C=NCCC(=O)O)c(O)c1ccccc12", "inhibition": "-16.5%"}
{"smiles": "CC(=O)Nc1nc(-c2cccc3ccccc23)cs1", "inhibition": "-32.8%"}
{"smiles": "O=c1cc(O)n(-c2ccccc2F)c(=S)[nH]1", "inhibition": "0%"}
{"smiles": "Cc1cc(C)c2nc3nc(C)c(C)cc3c(N)c2c1", "inhibition": "-27.3%"}
{"smiles": "CCn1c(SCC(=O)N/N=C(\\C)c2ccncc2)nnc1-c1ccc(C)cc1", "inhibition": "-7.3%"}
{"smiles": "Cc1ccc(NC(=O)CSc2nc(N)c3c4c(sc3n2)CSC(C)(C)C4)cc1", "inhibition": "22.5%"}
{"smiles": "Cc1ccc(/C=C/C(=O)c2c(C)nc3ccccn23)cc1", "inhibition": "-11.3%"}
{"smiles": "CCC(CC)c1nc(NCCC(=O)O)c2ccccc2n1", "inhibition": "-13.4%"}
{"smiles": "CCOC(=O)CNC(=O)c1cc(-c2ccc3c(c2)OCCO3)oc1C", "inhibition": "-24%"}
{"smiles": "COc1ccc(/C=C/C(=O)c2ccc[nH]2)c(OC)c1OC", "inhibition": "-21.2%"}
{"smiles": "c1ccc(CCNc2ncnc3ccccc23)cc1", "inhibition": "71.7% (active)"}
{"smiles": "Cc1oc2c(c1C(=O)O)C(=O)c1ccccc1C2=O", "inhibition": "-30.8%"}
{"smiles": "C=CCN1C(=O)S/C(=C/c2ccc(Sc3nc4ccccc4[nH]3)o2)C1=O", "inhibition": "71.4% (active)"}
{"smiles": "O=C(c1ccccc1)N1CCC(c2nc(-c3ccc(S(=O)(=O)N4CCOCC4)cc3)no2)CC1", "inhibition": "18.2%"}
{"smiles": "CC1CN(C(=O)COC(=O)c2cc(Cl)ccc2[N+](=O)[O-])CC(C)O1", "note": "(stereo not given)", "inhibition": "-25.3%"}
{"smiles": "CSc1ccc(S(=O)(=O)N2CCC(C(=O)NCCN3CCOCC3)CC2)cc1", "inhibition": "-17.3%"}
{"smiles": "Nc1cccnc1S(=O)(=O)c1ccccc1", "inhibition": "-2.3%"}
{"smiles": "Cc1cc(NC(=O)CSc2nc3ccsc3c(=O)n2CCCC(=O)NCCc2ccccc2)no1", "inhibition": "-20%"}
{"smiles": "COC(=O)c1c(NC(=O)C(C)C)sc(C(=O)N2CCOCC2)c1C", "inhibition": "5.6%"}
{"smiles": "CN(c1cccc(Cl)c1)S(=O)(=O)c1cccc(C(=O)Nc2nc3ccccc3[nH]2)c1", "inhibition": "53%"}
{"smiles": "Cc1[nH]nc2c1C(c1ccc3c(c1)OCO3)C(C#N)=C(N)O2", "note": "(stereo not given)", "inhibition": "-33.1%"}
{"smiles": "COC(=O)c1c(NC(=O)CCl)sc(C(=O)N2CCOCC2)c1C", "inhibition": "80.5% (active)"}
{"smiles": "CC1C=CCC2C(=O)N(c3cccc(C(=O)Nc4ccc(Br)cc4)c3)C(=O)C12", "note": "(stereo not given)", "inhibition": "-16.6%"}
{"smiles": "COc1ccc(OCCC(=O)N2CCOCC2)cc1", "inhibition": "-24%"}
{"smiles": "CCC(C(=O)O)N1C(=O)C2CCCCC2C1=O", "note": "(stereo not given)", "inhibition": "4.4%"}
{"smiles": "CC1CCCC(C)N1C(=O)c1cccc2c1-c1ccccc1/C2=N/O", "note": "(stereo not given)", "inhibition": "75.8% (active)"}
{"smiles": "CCCCNC(=S)N/N=C1\\C(=O)c2cccc3cccc1c23", "inhibition": "-56.3%"}
{"smiles": "COC(=O)N/N=C/c1cn(CCCOc2ccccc2)c2ccccc12", "inhibition": "25.7%"}
{"smiles": "COC(=O)C1=C(Cn2cnc3ccccc32)NC(=O)NC1c1cc(C)ccc1C", "note": "(stereo not given)", "inhibition": "14.7%"}
{"smiles": "COC(=O)Cc1ccc(NC(=O)c2ccc(NC(=O)c3ccco3)cc2)cc1", "inhibition": "-16%"}
{"smiles": "N#C/C(=C(/O)COC(=O)c1cccnc1Cl)c1nc2ccccc2[nH]1", "inhibition": "-23.4%"}
{"smiles": "COc1ccc(C(C)=O)cc1CSc1ncccn1", "inhibition": "-32.9%"}
{"smiles": "CCC1Oc2ccc(C)cc2N(CC(=O)N(Cc2cccnc2)Cc2ccc(C)o2)C1=O", "note": "(stereo not given)", "inhibition": "-12.7%"}
{"smiles": "Cc1cccc(NC(=S)/N=C(\\N)Nc2nc(C)c3cc(C)ccc3n2)c1", "inhibition": "23.1%"}
{"smiles": "N#CC1(c2ccccc2)CCCN1C(=O)c1ccco1", "note": "(stereo not given)", "inhibition": "7.3%"}
{"smiles": "O=C(CNC(=O)c1cccs1)NCCN1CCN(Cc2ccccc2)CC1", "inhibition": "-22.6%"}
{"smiles": "CC1CCN(C(=O)C(C)Sc2nc(-c3ccccc3)cc(C(F)(F)F)n2)CC1", "note": "(stereo not given)", "inhibition": "15.1%"}
{"smiles": "COc1ccccc1NC(=S)NC(=O)/C=C/c1ccco1", "inhibition": "-34.4%"}
{"smiles": "Cn1c(=O)c(C(=O)CN2CCc3ccccc32)c(N)n(Cc2ccccc2)c1=O", "inhibition": "-8.9%"}
{"smiles": "Cc1ccc(S(=O)(=O)/N=C(/Nc2ccc3[nH]c(=O)[nH]c3c2)c2ccc(F)cc2)cc1", "inhibition": "3.8%"}
{"smiles": "CCOC(=O)C(C)n1nc(-c2ccccc2)c2ccccc2c1=O", "note": "(stereo not given)", "inhibition": "36.3% (active)"}
{"smiles": "O=C(CCN1C(=O)C2CC=CCC2C1=O)NC1CCCCC1", "note": "(stereo not given)", "inhibition": "44.9% (active)"}
{"smiles": "COc1ccc(C(=O)NCc2nnc(SCC(=O)NCCc3ccccc3)o2)cc1", "inhibition": "-16.6%"}
{"smiles": "COc1ccc(NC(=O)c2ccccn2)cc1S(=O)(=O)N1CCOCC1", "inhibition": "-33.7%"}
{"smiles": "COc1ccc(-n2c(Cn3nnc4ccccc43)n[nH]c2=S)cc1", "inhibition": "12%"}
{"smiles": "C=CCn1c2ccccc2c2nnc(SCCCn3c(=O)[nH]c4ccccc43)nc21", "inhibition": "60.9% (active)"}
{"smiles": "O=C(Nc1nc2c(F)cc(F)cc2s1)c1ccccn1", "inhibition": "70.9% (active)"}
{"smiles": "CN(Cc1ccccc1)C(=O)c1ccccc1NC(=O)c1ccco1", "inhibition": "54.5% (active)"}
{"smiles": "O=C(Nc1ccc(Cl)cc1)Nc1nnc(-c2ccncc2)s1", "inhibition": "67.3%"}
{"smiles": "O=C(OCCN1CCCCC1)c1ccc(Cl)cc1", "inhibition": "-7.2%"}
{"smiles": "CCCCn1c(Oc2ccc(C(=O)OC)cc2)nc2c1c(=O)n(C)c(=O)n2C", "inhibition": "9.2%"}
{"smiles": "Cc1ccc(OCCCCNC2CCCC(C)C2C)c(C)c1", "note": "(stereo not given)", "inhibition": "-22.2%"}
{"smiles": "C=CC(=O)NC(C)(C)Cc1ccccc1", "inhibition": "1.5%"}
{"smiles": "Cc1ccc2c(c1)C(=O)CC(c1ccc3c(c1)OCCO3)O2", "note": "(stereo not given)", "inhibition": "-0.6%"}
{"smiles": "COc1ccc(CCNC(=O)c2cc(C)oc2C)cc1", "inhibition": "-16%"}
{"smiles": "COc1ccc(-c2nc(CSCC(=O)NC3CCN(Cc4ccccc4)CC3)c(C)o2)cc1OC", "inhibition": "-11.6%"}
{"smiles": "COC(=O)NC(=C(Cl)Cl)S(=O)(=O)c1ccccc1", "inhibition": "74.9% (active)"}
{"smiles": "CCCCCCc1cc2cc(C(=O)Nc3ccc(OC)cc3)c(=O)oc2cc1O", "inhibition": "-7.5%"}
{"smiles": "O=C(NCCOc1ccccc1)c1ccc2c(c1)OCO2", "inhibition": "55.9% (active)"}
{"smiles": "COc1ccc(CCNC(=O)C/C(C)=N/NC(=O)c2ccc(N)cc2)cc1OC", "inhibition": "-10.1%"}
{"smiles": "Cn1c(SCC(=O)NCC2CCCO2)nc2c(c1=O)SCC2", "note": "(stereo not given)", "inhibition": "-11.7%"}
{"smiles": "COC(=O)c1cn(-c2ccccc2)nc1-c1ccccc1", "inhibition": "-4.9%"}
{"smiles": "CC(C)c1cc(C(=O)N/N=C/c2c[nH]c3ccccc23)n[nH]1", "inhibition": "-15.2%"}
{"smiles": "Cn1ncc(N2CCN(C(=O)c3ccc(Cl)cc3)CC2)c(Cl)c1=O", "inhibition": "-21.9%"}
